# In PubChem BioAssay AID1159580 (chemical genetic matrix, 2015):
# The campaign covered roughly 5,500 compounds. About 2,000 (36%) were called active. About 18% were inconclusive and are not listed. The list shows a part of the results. A number with no mark means an inactive call. No stated cut-off is given here; in the data, active means normalized growth mostly below about 0.91 (no sharp cut-off); inconclusive means no clear call, values can overlap the other calls; inactive means mostly above about 0.92.
# Experiment: chemical genetic growth profiling, strain panel (AID 1159580);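 further: tested at 20 µM; growth read once vehicle control cultures reached saturation at 30 °C; 1 = growth at the plate median or of vehicle wells; lower values mean less growth of the strain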
# Conditions: S. cerevisiae deletion strains, growth OD
smiles,measurement,setting,value
C=C1CCC2(OC1)OC1CC3C4CC=C5CC(O)CC(O)C5(C)C4CCC3(C)C1C2C (centres undefined),normalized growth,"locus YAL021C, strain ccr4, active compounds read low",0.929
same,normalized growth,"locus YAL026C, strain drs2, active compounds read low",0.87 (active)
same,normalized growth,"locus YAL030W, strain snc1, active compounds read low",1.01
same,normalized growth,"locus YBL061C, strain skt5, active compounds read low",1.01
same,normalized growth,"locus YBR009C, strain hhf1, active compounds read low",0.873 (active)
same,normalized growth,"locus YBR023C, strain chs3, active compounds read low",0.976
same,normalized growth,"locus YBR171W, strain sec66, active compounds read low",1.01
same,normalized growth,"locus YBR231C, strain swc5, active compounds read low",1.03
same,normalized growth,"locus YBR279W, strain paf1, active compounds read low",0.995
same,normalized growth,"locus YCL011C, strain gbp2, active compounds read low",0.914
same,normalized growth,"locus YCL016C, strain dcc1, active compounds read low",0.979
same,normalized growth,"locus YCL069W, strain vba3, active compounds read low",0.939
same,normalized growth,"locus YCR088W, strain abp1, active compounds read low",0.984
same,normalized growth,"locus YDL005C, strain med2, active compounds read low",0.995
same,normalized growth,"locus YDL040C, strain nat1, active compounds read low",1.01
same,normalized growth,"locus YDR001C, strain nth1, active compounds read low",1.01
same,normalized growth,"locus YDR069C, strain doa4, active compounds read low",1.01
same,normalized growth,"locus YDR137W, strain rgp1, active compounds read low",0.586 (active)
same,normalized growth,"locus YDR159W, strain sac3, active compounds read low",0.916
same,normalized growth,"locus YDR195W, strain ref2",0.889
same,normalized growth,"locus YDR297W, strain sur2, active compounds read low",1.01
same,normalized growth,"locus YDR334W, strain swr1, active compounds read low",1.01
same,normalized growth,"locus YDR335W, strain msn5, active compounds read low",0.899 (active)
same,normalized growth,"locus YDR392W, strain spt3, active compounds read low",0.819
same,normalized growth,"locus YEL003W, strain gim4, active compounds read low",0.99
same,normalized growth,"locus YEL037C, strain rad23, active compounds read low",1
same,normalized growth,"locus YEL061C, strain CIN8 (second series), active compounds read low",0.94
same,normalized growth,"locus YER015W, strain faa2, active compounds read low",1
same,normalized growth,"locus YER016W, strain bim1, active compounds read low",0.992
same,normalized growth,"locus YER111C, strain swi4, active compounds read low",0.958
same,normalized growth,"locus YER155C, strain BEM2 (second series), active compounds read low",1.01
same,normalized growth,"locus YFR010W, strain ubp6, active compounds read low",0.97
same,normalized growth,"locus YGL167C, strain pmr1, active compounds read low",1.02
same,normalized growth,"locus YGL173C, strain kem1, active compounds read low",1.01
same,normalized growth,"locus YGL227W, strain vid30, active compounds read low",0.976
same,normalized growth,"locus YGL240W, strain doc1, active compounds read low",1
same,normalized growth,"locus YGL253W, strain hxk2, active compounds read low",0.855 (active)
same,normalized growth,"locus YHR013C, strain ard1, active compounds read low",1.06
same,normalized growth,"locus YHR027C, strain rpn1, active compounds read low",0.966
same,normalized growth,"locus YHR142W, strain chs7, active compounds read low",0.749 (active)
same,normalized growth,"locus YJL092W, strain hpr5, active compounds read low",0.978
same,normalized growth,"locus YJL095W, strain BCK1 (second series), active compounds read low",0.966
same,normalized growth,"locus YJL115W, strain asf1, active compounds read low",1.01
same,normalized growth,"locus YJL129C, strain trk1, active compounds read low",0.853 (active)
same,normalized growth,"locus YJL154C, strain vps35, active compounds read low",1
same,normalized growth,"locus YJL164C, strain tpk1, active compounds read low",0.886 (active)
same,normalized growth,"locus YJL166W, strain qcr8, active compounds read low",0.944
same,normalized growth,"locus YKL160W, strain elf1, active compounds read low",0.986
same,normalized growth,"locus YKR026C, strain gcn3, active compounds read low",0.994
same,normalized growth,"locus YKR091W, strain srl3, active compounds read low",1.01
same,normalized growth,"locus YLL001W, strain dnm1, active compounds read low",0.923
same,normalized growth,"locus YLL026W, active compounds read low",0.98
same,normalized growth,"locus YLL041C, strain sdh2, active compounds read low",1
same,normalized growth,"locus YLR027C, strain aat2, active compounds read low",0.987
same,normalized growth,"locus YLR258W, strain gsy2, active compounds read low",0.988
same,normalized growth,"locus YLR262C, strain YPT6 (second series), active compounds read low",0.548 (active)
same,normalized growth,"locus YLR320W, strain mms22, active compounds read low",0.929
same,normalized growth,"locus YLR342W, strain FKS1, active compounds read low",1.01
same,normalized growth,"locus YLR357W, strain rsc2, active compounds read low",1.07
same,normalized growth,"locus YLR370C, strain arc18, active compounds read low",1.02
same,normalized growth,"locus YLR384C, strain iki3, active compounds read low",1.01
same,normalized growth,"locus YML120C, strain ndi1, active compounds read low",0.928
same,normalized growth,"locus YMR058W, strain fet3, active compounds read low",0.959
same,normalized growth,"locus YMR125W, strain sto1, active compounds read low",1
same,normalized growth,"locus YMR129W, active compounds read low",1.01
same,normalized growth,"locus YMR205C, strain PFK2, active compounds read low",0.865 (active)
same,normalized growth,"locus YMR231W, strain pep5, active compounds read low",1.02
same,normalized growth,"locus YNL071W, strain lat1, active compounds read low",0.846 (active)
same,normalized growth,"locus YNL209W, strain ssb2, active compounds read low",1.02
same,normalized growth,"locus YNL248C, strain rpa49, active compounds read low",0.987
same,normalized growth,"locus YNL322C, strain KRE1 (second series), active compounds read low",1
same,normalized growth,"locus YNR049C, strain mso1, active compounds read low",1
same,normalized growth,"locus YOR001W, strain rrp6, active compounds read low",0.944
same,normalized growth,"locus YOR070C, strain gyp1, active compounds read low",0.997
same,normalized growth,"locus YOR080W, strain dia2, active compounds read low",1.02
same,normalized growth,"locus YOR083W, strain WHI5, active compounds read low",0.979
same,normalized growth,"locus YOR106W, strain vam3, active compounds read low",0.911
same,normalized growth,"locus YOR265W, strain rbl2, active compounds read low",1.01
same,normalized growth,"locus YOR270C, strain vph1, active compounds read low",0.771 (active)
same,normalized growth,"locus YOR290C, strain snf2, active compounds read low",0.887
same,normalized growth,"locus YPL051W, strain arl3, active compounds read low",0.907 (active)
same,normalized growth,"locus YPL078C, strain atp4, active compounds read low",0.929
same,normalized growth,"locus YPL106C, strain sse1, active compounds read low",1.03
same,normalized growth,"locus YPL240C, strain hsp82, active compounds read low",0.974
